Reference: PubChem BioAssay AID1851 (National Center for Advancing Translational Sciences (NCATS), 2009)
Values joined by “and” are separate entries in the source; they are usually repeats but may differ in a detail not shown here. Equal entries are not always repeated. About 5,700 (36%) of roughly 16,000 compounds were called active. Another 24% or so got no clear call; they are omitted. Calls follow the shape of the dose curve; as a rule, active = well fitted curve in the direction sought with a large enough effect; inconclusive = small, poorly fitted or top-dose-only effect, or effect the other way; inactive = no such curve, though single readings can be large or run the other way. The list shows a part of the results.

The molecules below were run against Cytochrome P450 1A2 (Homo sapiens) (UniProt P05177) (assay: Cytochrome panel assay with activity outcomes). Settings: recombinant CYP, pro-luciferin dealkylation, luminescence, p450-cyp1a2; series mostly up to 57.1 µM.
Sequence of Cytochrome P450 1A2 (Homo sapiens) (P05177 whole entry, looked up): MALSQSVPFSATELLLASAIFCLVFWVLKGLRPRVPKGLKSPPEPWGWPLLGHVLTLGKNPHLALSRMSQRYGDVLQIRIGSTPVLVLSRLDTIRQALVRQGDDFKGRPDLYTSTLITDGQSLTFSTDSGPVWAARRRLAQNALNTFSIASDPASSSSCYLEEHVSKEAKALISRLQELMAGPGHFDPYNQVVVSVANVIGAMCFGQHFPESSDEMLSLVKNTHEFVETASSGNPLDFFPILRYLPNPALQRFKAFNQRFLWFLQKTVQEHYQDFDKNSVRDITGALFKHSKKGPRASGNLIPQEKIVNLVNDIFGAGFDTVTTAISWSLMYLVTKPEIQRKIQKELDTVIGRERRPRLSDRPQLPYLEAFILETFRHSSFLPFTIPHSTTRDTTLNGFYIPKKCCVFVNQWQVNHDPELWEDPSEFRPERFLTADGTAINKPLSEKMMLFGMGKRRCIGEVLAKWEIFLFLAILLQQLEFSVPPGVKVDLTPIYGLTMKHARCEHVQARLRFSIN
% is scaled to controls: 0 for no effect and ±100 for the full control effect.

AC50, inactive:
CCOc1ccc(N2C(=O)c3cccnc3C2=O)cc1, Cc1ccc(-n2nnnc2-c2cnc3ccc(Cl)cc3c2-c2ccccc2)cc1, CCC/C=C(\CCC)C(NS(=O)(=O)CC12CCC(CC1=O)C2(C)C)c1ccc(C(=O)OC)cc1 (configuration not stated), Cc1onc(-c2ccccc2Cl)c1C(=O)NCC(=O)O, CCN1CCc2c(sc(N)c2C(N)=O)C1, CC(C)(C)c1onc(OCP(=O)(O)O)c1C[C@@H](N)C(=O)O, Cc1[nH]c2ccccc2c1C(c1ccccn1)N1CCC(C)CC1 (configuration not stated), CC1=CC(C)(C)NC(=S)N1c1cccc(C)c1, O=S(=O)(c1ccccc1)N1CCC2(CC1)CN(Cc1ccccc1)C2, COc1ccc(C(=O)COC(=O)c2ccc(NC(=O)c3ccccc3)cc2)cc1, COc1c(/C=N/Nc2ccc([N+](=O)[O-])cc2[N+](=O)[O-])c(C)nn1-c1ccccc1, O=C(Cc1cccc2ccccc12)N/N=C/c1ccc(Sc2nc3ccccc3s2)o1, O=C(Nc1ccc(OC(=O)c2cccnc2)cc1)c1cccnc1, Cc1ccc(C(=O)COC(=O)c2ccc3c(c2)C(=O)N(c2cccc4ncccc24)C3=O)cc1C, COc1ccc(/C=C/C(=O)Oc2cccc(/C=N/NC(=O)COc3c(C)cccc3C)c2)cc1, Cc1nc2ncnn2c(C)c1CCC(=O)NCCC1=CCCCC1, COc1ncnc(NS(=O)(=O)c2ccc(N)cc2)c1OC, Cc1noc(C)c1C(=O)N1CCC[C@@]2(CCN(C(=O)Nc3cccc(F)c3)C2)C1, Cn1cccc1C(=O)N1CCC2(CC1)CN(c1ccccn1)C2, NC(=S)Nc1ccc(Oc2ccc(NC(N)=S)cc2)cc1, COc1ccc(C2C(C#N)=C(N)OC3=C2C(=O)CC(C)(C)C3)c([N+](=O)[O-])c1OC (configuration not stated), O=C(NCc1ccc(F)cc1)C1CCN(S(=O)(=O)N2CCCCC2)CC1, CCOc1cccc(NC(=O)CSc2nc(C)c3c(c2C#N)CCCC3)c1, Cc1nnc(NS(=O)(=O)c2ccc(N)cc2)s1, N#Cc1ccc(CN2CCC3(CC2)CCN(C(=O)c2cc(C(F)(F)F)cc(C(F)(F)F)c2)CC3)cc1, O=C(NCCCN1CCC(Cc2ccccc2)CC1)C1CCN(S(=O)(=O)N2CCOCC2)CC1, CCC[C@@H]1O[C@@H]2C[C@@H]3[C@H]4CCC5=CC(=O)C=C[C@@]5(C)[C@H]4[C@H](O)C[C@@]3(C)[C@@]2(C(=O)CO)O1, CCOC(=O)Cn1c(CN(Cc2ccccc2)Cc2ccccc2)nc2c1c(=O)[nH]c(=O)n2C, COC(=O)N1CCC2(CCCN(Cc3ccc(C#N)cc3)C2)CC1, CC(=O)Nc1ccc(C(=O)NNC(=O)CCc2ccccc2)cc1, C[C@@]12CC[C@@H]3c4ccc(O)cc4CC[C@H]3[C@H]1C[C@@H](O)[C@H]2O, CCN(CC)CCOC(=O)c1ccc(N)cc1, O=C(CN1C(=O)C2C3C=CC(C3)C2C1=O)Nc1ccc(C(=O)O)cc1 (configuration not stated), O=P(O)(O)CCP(=O)(c1ccccc1)c1ccccc1

AC50, active:
Nc1nonc1-c1noc(CCCN2C(=O)c3ccccc3C2=O)n1 14.1 µM, CC(C)(C)C(=O)Nc1ccnc(-c2cccnc2)n1 2.24 µM, Cc1nc(NCc2ccco2)c2c3c(sc2n1)CCC3 2.51 µM, Cc1nnc(-c2cccc(Br)c2)c2cn(-c3ccccc3Cl)nc12 1.58 µM, CCn1c2ccccc2c2cc(NC(=O)CSc3nnc(-c4ccc(OC)c(OC)c4)n3N)ccc21 7.08 µM, Cn1cc(C(=O)OCC2CCN(CCNS(C)(=O)=O)CC2)c2ccccc21 15.8 µM, CCCCNC(=O)C(=O)NC(C)CCc1ccccc1 (configuration not stated) 15.8 µM, CCCN(CCC)C(=S)NC(=O)c1ccc(Cl)cc1Cl 0.447 µM, Cn1c(N/N=C/c2c[nH]c3ccccc23)nc2ccccc21 1 µM, O=[N+]([O-])c1ccccc1N/N=C/c1c[nH]c2ccccc12 5.62 µM, COc1ccc(Nc2nc(N3CCCCC3)c3ccccc3n2)cc1 1.78 µM, O=C(/C=C\c1ccc(O)c(O)c1)OCCc1ccccc1 1 µM, Cc1ccc(-c2nn(-c3ccccc3)cc2CSC(=N)N)cc1 12.6 µM, N#Cc1cccc(-c2nc(Nc3ccccc3)c3ccccc3n2)c1 1.26 µM, N#Cc1cccc(-c2nc(Nc3ccncc3)c3ccccc3n2)c1 0.631 µM, CNc1nc(-c2cccc(C#N)c2)nc2ccccc12 0.0794 µM, S=C(Nc1ccccc1)Nc1ccccc1C#Cc1ccccc1 0.501 µM, COc1ccccc1NC(=O)Nc1nc(-c2cccnc2)nc2ccccc12 2.51 µM, COCCNc1nc(-c2cccc(OC)c2)nc2ccccc12 0.2 µM, COc1cccc(-c2nc(NCCNC(C)=O)c3ccccc3n2)c1 2.51 µM, COc1cccc(-c2nc(NCc3ccccc3)c3ccccc3n2)c1 3.16 µM, COc1ccccc1CNc1nc(-c2cccnc2)nc2ccccc12 1 µM, COc1cccc(-c2nc(NCc3cccs3)c3ccccc3n2)c1 0.316 µM, COc1cccc(-c2nc(NCc3ccccc3OC)c3ccccc3n2)c1 0.631 µM, COc1cccc(-c2nc(NCc3cccnc3)c3ccccc3n2)c1 0.158 µM, Cc1cccc(NC(=S)NC(=O)CCc2ccccc2)c1 6.31 µM, Cc1ccccc1NC(=S)NC(=O)c1cc(-c2ccccc2)nc2ccccc12 14.1 µM, Cc1ccc(-c2cc(C(=O)NN=C3CCCC3)c3ccccc3n2)cc1 15.8 µM, O=C(CCN1C(=O)c2ccccc2C1=O)NC(=S)Nc1cccc(Cl)c1 3.16 µM, Cc1cccc(NC(=S)NC(=O)c2cc(-c3ccccc3)nc3ccccc23)c1 8.91 µM, Cc1nc(SCC(=O)c2ccc(F)cc2)c([N+](=O)[O-])[nH]1 6.31 µM, NCCSc1nc2ccccc2s1 0.316 µM, c1ccc(NCCSc2nc3ccccc3s2)cc1 0.501 µM, c1ccc2sc(SCCSc3nc4ccccc4s3)nc2c1 0.794 µM, Oc1ccccc1C(Sc1nc2ccccc2s1)Sc1nc2ccccc2s1 1.26 µM, CN(C)Cc1ccccc1-c1cc(NC2CC2)ncn1 12.6 µM, CN(C)Cc1ccccc1-c1cc(Nc2ccccc2)ncn1 15.8 µM, CCOC(=O)c1cc(-c2ccccc2)sc1NC(=O)c1ccc(OC)cc1 8.91 µM, COC(=O)c1cc(OC)c(OC)cc1NC(=O)CSc1ccccc1 1.78 µM, CCn1c2ccccc2c2cc(NS(=O)(=O)c3ccccc3C)ccc21 3.16 µM, CCCCSCc1nc2nc(Cl)c(Cl)nc2[nH]1 3.16 µM, O=C(NC(=S)Nc1ccc2c(c1)OCO2)c1ccccc1 2.82 µM, Cc1noc(C)c1-c1cc(N(C)C)ncn1 3.16 µM

activity, negative = inhibition, inactive:
O=C1CC[C@H](N2C(=O)c3ccccc3C2=O)C(=O)N1 -5.92% [at 25.6 µM], C[N+]1(C)C[C@@H](O)C[C@@H]1C(=O)[O-] -5.52% [at 25.6 µM], C[C@H](O/N=C1/[C@H]2O[C@@H]2[C@@H](O)[C@H]2[C@H]1CCn1c(=O)n(-c3ccccc3)c(=O)n12)c1cn([C@H](CO)Cc2ccccc2)nn1 -6.4% [at 11.4 µM] and 3.91% [at 11.4 µM], O=C(O)c1cc(=O)[nH]c(SCc2ccccc2)n1 -12% [at 11.4 µM], CC(=O)OCC(=O)[C@]12OC(C)(C)O[C@@H]1C[C@H]1[C@H]3CC=C4C[C@@H](O)CC[C@]4(C)[C@H]3CC[C@]12C 4.12% [at 11.4 µM], S=C(S)NCCN1CCNCC1 -7.09% [at 11.4 µM], CN(C)S(=O)(=O)Nc1ccccn1 -5.82% [at 11.4 µM], O=[N+]([O-])c1nccn1C[C@H](O)CN1CCCCC1 4.83% [at 11.4 µM], O=C1CCC=C1[C@@H](O)CCc1ccccc1 -4.4% [at 11.4 µM], COc1ccc2c(c1)C(=O)N(CCc1ccc(S(=O)(=O)NC(=O)NC3CCCCC3)cc1)C(=O)C2(C)C -0.736% [at 25.6 µM]
